Outcome data for 40 compounds are collected here from PubChem BioAssay (EPA / NIEHS).

Calls of active or inactive are those of the source. Rule for the calls: active = hit-call score of the fitted dose curve at least 0.9, where 1 is the maximum; inactive = score below 0.9.

The nature of the assay: Tanguay_ZF_120hpf_MUSC: Oregon State University Tanguay Lab 120 Hour Post-fertilization zebrafish Assay for Muscle Malformation (AID 2284401). As for the experimental part:
Tanguay_ZF_120hpf is a whole embryo, multiplexed endpoint assay using zebrafish larvae exposed for 120 hours post fertilization on a 96-well plate.Tanguay_ZF_120hpf_MUSC is one of one assay component(s) measured or calculated from the Tanguay_ZF_120hpf assay. It is designed to make measurements of zebrafish development as detected with brightfield microscopy of developing zebrafish embryos.Data from the assay component Tanguay_ZF_120hpf_MUSC was analyzed into 1 assay endpoints. This assay endpoint, Tanguay_ZF_120hpf_MUSC, was analyzed in the positive analysis fitting direction relative to DMSO as the negative control and baseline of activity. Using a type of morphology reporter, gain-of-signal activity can be used to understand changes in developmentals as they relate to the whole embryo. To generalize the intended target to other relatable targets, this assay endpoint is annotated to the zebrafish development intended target family, where the subfamily is myogensis.
Zebrafish husbandry: Tropical 5D wild-type adult zebrafish were housed in at an approximate density of 1000 per 100 gallon tank at the Sinnhuber Aquatic Research Laboratory, Oregon State University, Corvallis, OR. Each tank was kept at standard laboratory conditions of 28C on a 14-h light/10-h dark photoperiod in fish water consisting of reverse osmosis water supplemented with a commercially available salt (Instant Ocean). Spawning funnels were placed into the tanks the night prior, and embryos were collected and staged. To increase bioavailability, the chorion was enzymatically removed using pronase (63.6mg/ml, >/= 3.5U/mg, Sigma-Aldrich: P5147) at 4 hours post fertilization (hpf) using a custom automated dechorionator.Chemical exposures: Six hpf dechorionated embryos were placed 1 embryo per well in a 96-well plate prefilled with 90 ul of EM using automated embryo placement systems (AEPS). Ten microliters of each row of dilution plate 2 was added to 2 exposure plates. The final DMSO concentration used was 0.64% (vol/vol). Thirty-two embryos were also exposed to 5uM trimethyltin chloride (positive control). Plates were sealed to prevent evaporation and foil covered to reduce light exposure and kept in a 28C incubator. Embryos were statically exposed until 120 hpf. At 24 hpf, embryos were assessed for photomotor response using a custom photomotor response analysis tool (PRAT) and for developmental toxicity endpoints (MO24: mortality at 24 hpf, DP: developmental progression, SM: spontaneous movement, and NC: notochord distortion). At 120 hpf, locomotor activity was measured using Viewpoint Zebralab and assessed for 13 endpoints. Zebrafish acquisition and analysis program (ZAAP), a custom program designed to inventory, acquire, and manage zebrafish data, was used to collect developmental endpoints as either present or absent (i.e., binary responses were recorded). If mortality occurred for an embryo (at either 24 or 120 hpf), the non-mortality endpoints were not measured.
Turning to `OCCC(F)(F)C(F)(F)C(F)(F)C(F)(F)C(F)(F)C(F)(F)F`, the call was inactive.
Consider `FC(F)(F)C(F)(F)C(F)(F)C(F)(F)C(F)(F)CCI`, for which the outcome was inactive.
In the case of `O=C(O)CCC(F)(F)C(F)(F)C(F)(F)C(F)(F)C(F)(F)F`, the compound was classed as inactive.
`OCC(F)(F)C(F)(F)C(F)(F)C(F)(F)C(F)(F)C(F)(F)C(F)(F)C(F)(F)C(F)(F)C(F)(F)C(F)(F)F`: the outcome was inactive.
Regarding `O=C(O)C(F)(F)OC(F)(F)C(F)(F)OC(F)(F)C(F)(F)OC(F)(F)C(F)(F)C(F)(F)C(F)(F)F`, the compound was classed as inactive.
Next, `C[Si](C)(C)C(F)(F)C(F)(F)C(F)(F)F`: “inactive”; `NC(=O)C(F)(F)C(F)(F)C(F)(F)C(F)(F)C(F)(F)C(F)(F)C(F)(F)F`: “inactive”.
Next, `NS(=O)(=O)C(F)(F)C(F)(F)C(F)(F)C(F)(F)C(F)(F)C(F)(F)F`: “inactive”; `O=P(O)(O)CCC(F)(F)C(F)(F)C(F)(F)C(F)(F)C(F)(F)C(F)(F)C(F)(F)C(F)(F)F`: “inactive”; `CCCCCCCCC(F)(F)C(F)(F)C(F)(F)C(F)(F)C(F)(F)C(F)(F)F`: “inactive”.
`NC(=O)C(F)(F)C(F)(F)C(F)(F)C(F)F`: the outcome was inactive.
On to `NC(O)(C(F)(F)F)C(F)(F)F`, for which the result was inactive.
Then `OCC(O)CC(F)(F)C(F)(F)C(F)(F)C(F)(F)C(F)(F)C(F)(F)C(F)(F)C(F)(F)F` (stereo not given), with “inactive”; and `FC(F)(F)C(F)(F)C(F)(F)C(F)(F)C(F)(F)C(F)(F)C(F)(F)C(F)(F)F`, with “inactive”; and `NC(=O)C(F)(F)C(F)(F)C(F)(F)F`, with “inactive”.
With `O=S(=O)(O)C(F)(F)C(F)(F)C(F)(F)C(F)(F)C(F)(F)C(F)(F)C(F)(F)F`, the outcome was inactive.
Regarding `OCC(F)(F)C(F)(F)C(F)(F)C(F)F`, the compound was called inactive.
Then `COC(=O)CCC(F)(F)C(F)(F)C(F)(F)C(F)(F)F`, with “inactive”.
Consider `O=S(=O)(OCCOC(F)(F)F)C(F)(F)F`, for which the call was inactive.
Next, `C=CC(=O)OCC(F)(F)C(F)(F)C(F)(F)C(F)(F)COC(=O)C=C`: “inactive”; `OCC(F)(F)C(F)(F)C(F)(F)CO`: “inactive”.
Consider `O=C(F)C1(F)C(F)(F)C(F)(F)C(F)(F)C(F)(F)C1(F)F`, for which the call was inactive.
As to `FC(F)(F)C(F)(F)C(F)(F)N(C(F)(F)C(F)(F)C(F)(F)F)C(F)(F)C(F)(F)C(F)(F)F`, the compound was classed as inactive.
As for `FC(F)(F)C(F)(F)C(F)(F)C(F)(F)C(F)(F)C(F)(F)C(F)(F)C(F)(F)CCS`, the result was inactive.
Consider `CO[Si](C)(CCC(F)(F)C(F)(F)C(F)(F)C(F)(F)C(F)(F)C(F)(F)F)OC`, for which the compound was classed as inactive.
Next, `O=S(=O)(O)CCC(F)(F)C(F)(F)C(F)(F)C(F)(F)C(F)(F)C(F)(F)C(F)(F)C(F)(F)F`: “inactive”; `NC(=O)C(F)(F)C(F)(F)C(F)(F)C(F)(F)F`: “inactive”; `N=C(N)C(F)(F)C(F)(F)C(F)(F)C(F)(F)C(F)(F)C(F)(F)C(F)(F)F`: “inactive”.
For `C=C(C)C(=O)OCC(F)(F)C(F)(F)C(F)(F)F`, the call was inactive.
As for `C[Si](Cl)(Cl)CCC(F)(F)C(F)(F)C(F)(F)C(F)(F)C(F)(F)C(F)(F)F`, the outcome was inactive.
Then `CNS(=O)(=O)C(F)(F)C(F)(F)C(F)(F)C(F)(F)C(F)(F)C(F)(F)C(F)(F)C(F)(F)F`, with “inactive”; and `O=C(O)C(F)(F)C(F)(F)C(F)(F)C(F)(F)C(F)(F)C(F)(F)C(F)(F)C(F)(F)C(F)(F)C(F)(F)C(F)(F)C(F)(F)F`, with “inactive”; and `O=C(O)C=C(C(F)(F)F)C(F)(F)F`, with “inactive”.
For the compound `CCN(CCO)S(=O)(=O)C(F)(F)C(F)(F)C(F)(F)C(F)(F)C(F)(F)C(F)(F)C(F)(F)C(F)(F)F`, the call was inactive.
With `COC(F)(C(F)F)C(F)(F)F` (stereo not given), the outcome was inactive.
Then `O=C(O)C(F)(F)C(F)(F)C(F)(F)F`, with “inactive”; and `NC(=O)C(F)(F)C(F)(F)C(F)(F)C(F)(F)C(N)=O`, with “inactive”; and `C=CC(=O)OCC(F)(F)C(F)(F)C(F)(F)COC(=O)C=C`, with “inactive”.
Take `OCC(F)(F)C(F)(F)C(F)(F)C(F)(F)C(F)(F)C(F)(F)C(F)(F)C(F)(F)CO`: the result was inactive.
Then `C=CC(=O)OCCC(F)(F)C(F)(F)C(F)(F)C(F)(F)F`, with “inactive”.
